Screening data: PubChem BioAssay, Broad Institute
CD40 NFkB inh = CD40 pathway inhibition in BL2 cells; BL2 NF-kB luciferase reporter, CD40L-induced, 4 h; inhibition, % at 10 µM; 83,000 compounds, 0.94% hits; AID 1053188;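 active = mean inhibition of at least 50% with a set share of replicates also reaching that level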;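 note: 0% = neutral control wells and 100% = IKK inhibitor VII at 50 µM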
* = called active by the depositor; [ ] = another dose, or the depositor's remark. Shown is part of a subset that was picked to be rich in hits.

SMILES	CD40 NFkB inh
CO[C@@H]1CN(C)C(=O)c2cc(NC(C)=O)ccc2OC[C@H](C)N(C(=O)Cc2ccccn2)C[C@H]1C	-4[25 µM]
COCC(=O)N1[C@H](CNC(=O)c2ccccn2)[C@@H](c2ccccc2)[C@@H]1CO	-5[25 µM]
CN1CCN(c2ccc(NC(=O)N3CCc4ccccc43)cc2)CC1	73*
CC(=O)c1sc2ccccc2c1OC(=O)c1ccco1	-6
CN(C)CC(=O)N1CC2(C1)[C@@H](c1ccccc1)[C@@H](CO)N2S(=O)(=O)c1ccccc1	3
N#C[C@@H]1[C@@H](c2ccc(C#Cc3ccccc3F)cc2)[C@@H](CO)N1C(=O)C1CC1	0
NS(=O)(=O)c1ccc(N=Cc2c(O)[nH]c3ccccc23)cc1	-9[25 µM]
CO[C@H]1CN(C)C(=O)c2ccc(NS(C)(=O)=O)cc2OC[C@H](C)N(CC2CC2)C[C@@H]1C	0[25 µM]
CC(=O)N(C)C[C@H]1Oc2ccc(N)cc2C(=O)N(C)C[C@H]1C	-1
C[C@H](NC(=O)C[C@H]1CC[C@@H]2[C@H](COc3ccc(NS(=O)(=O)c4ccc(Cl)cc4)cc3C(=O)N2C)O1)c1ccccc1	-10[25 µM]
O=C(Nc1cc(F)ccc1F)N[C@@H]1CC[C@H](CCn2cc(C3CCCC3)nn2)O[C@@H]1CO	0
O=C1/C(=C\c2ccc(Cl)c(Cl)c2)CN(C(=O)CCN2CCOCC2)C/C1=C/c1ccc(Cl)c(Cl)c1	74*
Cc1noc(C)c1NC(=O)N1C[C@@H](O)COC[C@@H]2O[C@H](CC(=O)N3CCc4ccccc4C3)CC[C@H]21	-1[25 µM]
CN(CC(=O)Nc1ccccc1Cl)C(=O)COC(=O)c1ccc(S(=O)(=O)C(F)F)cc1	7
COc1ccccc1-c1ccc([C@@H]2[C@@H](CO)N3CCCCN(C(=O)NC4CCCC4)C[C@H]23)cc1	7[25 µM]
COc1ccc(NC(=O)Nc2ccc3c(c2)C(=O)N([C@@H](C)CO)C[C@@H](C)[C@@H](CN(C)Cc2ccc(C(F)(F)F)cc2)OCCCC[C@H](C)O3)cc1	-1
CC(=O)Nc1ccccc1OCC(=O)c1cc(C)n(Cc2cccs2)c1C	14
C[C@H](CO)N1C[C@H](C)[C@@H](CN(C)S(=O)(=O)c2ccc([N+](=O)[O-])cc2)OCc2ccccc2-c2ccccc2C1=O	-2[25 µM]
COc1ccc(S(=O)(=O)N(C)C[C@H]2Oc3c(cccc3N(C)C)C(=O)N([C@@H](C)CO)C[C@H]2C)cc1	-3[25 µM]
N#C[C@H]1[C@H](c2ccccc2-c2ccccc2)[C@@H](CO)N1C(=O)NC1CCCC1	28[25 µM]
COc1ccc2c3c(n(C)c2c1)[C@H](CO)N(C(=O)c1ccncc1)CC31CN(C(C)=O)C1	-9[25 µM]
CCCN1[C@@H]2Cn3c(ccc(-c4ccncc4)c3=O)[C@H]1[C@@H](C(=O)NCC1CC1)[C@@H]2CO	9[25 µM]
O=C(Nc1ccc(N2CCOCC2)cc1)c1cnccn1	81*
Cc1noc(C)c1NC(=O)N1C[C@H](O)COC[C@@H]2O[C@H](CC(=O)N[C@@H]3CCN(Cc4ccccc4)C3)CC[C@H]21	-4[25 µM]
COc1ccc2oc(C(=O)NCCc3ccccc3)c(C)c2c1	58*
SMILES	CD40 NFkB inh
C[C@@H]1CN([C@H](C)CO)C(=O)c2c(c3ccccc3n2C)-c2ccccc2CO[C@@H]1CN(C)S(=O)(=O)c1ccc([N+](=O)[O-])cc1	22[25 µM]
O=C(CCN1C(=O)c2ccccc2S1(=O)=O)Nc1ccc2c(c1)OCCO2	-19
CO[C@H](CN(C)C(=O)c1ccccc1F)[C@@H](C)CN([C@@H](C)CO)S(=O)(=O)c1ccccc1	4
C[C@H](NC(=O)N(C)C[C@H]1OCc2ccccc2-c2ccccc2C(=O)N([C@H](C)CO)C[C@@H]1C)c1ccccc1	-18[25 µM]
O=C(NCC(F)(F)F)[C@@H]1[C@@H](CO)[C@@H]2Cn3c(ccc(-c4ccncc4)c3=O)[C@@H]2N1Cc1ccncc1	3[25 µM]
O=S(=O)(c1ccccc1)N1C[C@@H]2[C@H](c3ccccc31)[C@@H](CO)N2Cc1ccc(F)cc1	9[25 µM]
COc1ccc(S(=O)(=O)Nc2ccc3c(c2)C(=O)N([C@@H](C)CO)C[C@H](C)[C@@H](CN(C)Cc2ccc(C(F)(F)F)cc2)OCCCC[C@@H](C)O3)cc1	76*[25 µM]
CC(=O)N(C)c1ccc(C=C2C=Cc3ccccc32)cc1	72*
CC(C)OCCCNC(=O)CNC(=O)c1ccc(Cl)c(Cl)c1	27*
CC(=O)N1[C@@H]2Cn3c(ccc(C4=CCCC4)c3=O)[C@H]1[C@@H](C(=O)NCC1CC1)[C@@H]2CO	-6[25 µM]
O=C(Nc1ccccc1)N1CC(=O)N2[C@H](CO)[C@@H](c3ccc(C#CC4CCCCC4)cc3)[C@H]2C1	54*[25 µM]
CCC(=O)N1[C@@H]2c3ccc(-c4ccccc4)c(=O)n3C[C@@H]2[C@@H](CO)[C@@H]1C(=O)N(C)C	-7[25 µM]
CCCC#Cc1ccc2c(c1)[C@H]1[C@H](CCN1S(=O)(=O)c1cn(C)cn1)[C@H](CO)N2	17[25 µM]
COc1ccc2c3c([nH]c2c1)[C@H](CO)N(Cc1ccc(Cl)cc1)CC31CN(S(C)(=O)=O)C1	14[25 µM]
C[C@@H]1CN([C@H](C)CO)C(=O)c2c(c3ccccc3n2C)-c2ccccc2CO[C@H]1CN(C)S(=O)(=O)c1ccc([N+](=O)[O-])cc1	37[25 µM]
CC1(C)CC(C(CC(=O)O)c2ccccc2)CCO1 (stereo unspecified)	-3
C[C@H](NC(=O)C[C@H]1C=C[C@@H](NC(=O)c2cccnc2)[C@@H](CO)O1)c1ccccc1	-7[25 µM]
Cc1ccc(C)c([N+](=O)[O-])c1	12
COc1ccc(NC(=O)COC(=O)Cc2c[nH]c3ccccc23)cc1Cl	-3
CN1CCN(c2ccccc2NC(=O)c2ccc(-c3cccc([N+](=O)[O-])c3)o2)CC1	-11
Cc1ccccc1-c1ccc(C2[C@@H]3CN(C(=O)Cc4ccncc4)C[C@H]2N3)cc1 (stereo partly specified)	10[25 µM]
